Measured values from PubChem BioAssay (Tox21).
Records with an inconclusive call do not appear. The source made the active and inactive calls. Unless noted, calls come from the whole dose curve; as a rule, active = well fitted curve in the direction sought with a large enough effect in the repeat runs; inconclusive = weak or mixed curves; inactive = no such curve, though single readings can be large; an effect the other way counts as inactive or inconclusive.

What was measured:
[1] = qHTS assay to identify small molecule agonists of the peroxisome proliferator-activated receptor delta (PPARd) signaling pathway - cell viability counter screen (AID 743211); note: % is set by controls: 0 for no effect and ±100 for the full control effect; nearly all actives have a fitted effect of over 55% in size
Outline: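 Read-out: CellTiter-Glo luminescence, 30 min RT, measured in the same wells as the beta-lactamase reporter. Cells: GeneBLAzer PPAR delta UAS-bla HEK293H, 3000 cells/well, compound exposure 17 h at 37C.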

[2] = target: Bile acid receptor (Homo sapiens) (UniProt Q96RI1); assay: qHTS assay to identify small molecule antagonists of the farnesoid-X-receptor (FXR) signaling pathway (AID 743217; active = well fitted inhibition curve with a large enough effect in the signal ratio in the repeat runs, not every such curve was filed as active; the % refers to the signal ratio; note: % is set by controls: 0 for no effect and ±100 for the full control effect)
Bile acid receptor (Homo sapiens), sequence (Q96RI1 whole entry, looked up): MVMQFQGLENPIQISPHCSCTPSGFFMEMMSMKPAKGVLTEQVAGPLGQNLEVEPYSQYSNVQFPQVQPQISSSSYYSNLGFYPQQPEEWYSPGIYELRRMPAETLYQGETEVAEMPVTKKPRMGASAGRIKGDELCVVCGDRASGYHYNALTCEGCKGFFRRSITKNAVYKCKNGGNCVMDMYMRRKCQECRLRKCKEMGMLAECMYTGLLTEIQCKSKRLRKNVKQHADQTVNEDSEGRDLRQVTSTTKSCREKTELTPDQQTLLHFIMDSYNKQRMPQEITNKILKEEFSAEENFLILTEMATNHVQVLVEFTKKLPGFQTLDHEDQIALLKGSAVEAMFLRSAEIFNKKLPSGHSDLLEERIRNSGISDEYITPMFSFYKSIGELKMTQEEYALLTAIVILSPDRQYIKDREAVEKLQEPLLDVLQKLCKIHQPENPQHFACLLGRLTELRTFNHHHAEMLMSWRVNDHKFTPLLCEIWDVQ
Outline: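 FXR-UAS-bla HEK 293T cells pre-incubated 5 h at 37 °C, then exposed to compounds with chenodeoxycholic acid (50 uM final) for 16 h at 37 °C. Beta-lactamase reporter read by LiveBLAzer B/G FRET substrate fluorescence after 2 h at room temperature.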

[3] = qHTS assay to identify small molecule agonists of the farnesoid-X-receptor (FXR) signaling pathway - cell viability counter screen (AID 743218); note: % is set by controls: 0 for no effect and ±100 for the full control effect; nearly all actives have a fitted effect of over 45% in size
Outline: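 FXR-UAS-bla HEK 293T cells, plated 5 h at 37 C, were exposed to compounds for 16 h at 37 C. CellTiter-Glo was then added to the same wells as the bla readout; luminescence read after 30 min at room temperature.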

[4] = target: Bile acid receptor (Homo sapiens) (UniProt Q96RI1); assay: qHTS assay to identify small molecule agonists of the farnesoid-X-receptor (FXR) signaling pathway (AID 743220; active = well fitted activation curve with a large enough effect in the signal ratio in the repeat runs, not every such curve was filed as active; the % refers to the signal ratio; note: % is set by controls: 0 for no effect and ±100 for the full control effect)
Outline: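 Beta-lactamase reporter under UAS control in GeneBLAzer FXR HEK 293T cells (5000/well) measured with LiveBLAzer FRET substrate after 2 h at room temperature. Compound exposure lasted 16 h at 37C.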

[5] = qHTS assay to identify small molecule antagonists of the farnesoid-X-receptor (FXR) signaling pathway - cell viability counter screen (AID 743221; active = well fitted cell-killing curve with a large enough effect in the repeat runs, not every such curve was filed as active; note: % is set by controls: 0 for no effect and ±100 for the full control effect; nearly all actives have a fitted effect of over 50% in size)
Outline: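 HEK 293T FXR-bla cells, 5 h pre-incubation; compound + CDCA 50 uM final, 16 h, 37 C; beta-lactamase FRET read first, then CellTiter-Glo luminescence, 30 min RT.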

[6] = target: Vitamin D3 receptor (Homo sapiens) (UniProt P11473); assay: qHTS assay to identify small molecule agonists of the vitamin D receptor (VDR) signaling pathway (AID 743222; calls by dose curve; note: % is set by controls: 0 for no effect and ±100 for the full control effect)
Vitamin D3 receptor (Homo sapiens), sequence (P11473 whole entry, looked up): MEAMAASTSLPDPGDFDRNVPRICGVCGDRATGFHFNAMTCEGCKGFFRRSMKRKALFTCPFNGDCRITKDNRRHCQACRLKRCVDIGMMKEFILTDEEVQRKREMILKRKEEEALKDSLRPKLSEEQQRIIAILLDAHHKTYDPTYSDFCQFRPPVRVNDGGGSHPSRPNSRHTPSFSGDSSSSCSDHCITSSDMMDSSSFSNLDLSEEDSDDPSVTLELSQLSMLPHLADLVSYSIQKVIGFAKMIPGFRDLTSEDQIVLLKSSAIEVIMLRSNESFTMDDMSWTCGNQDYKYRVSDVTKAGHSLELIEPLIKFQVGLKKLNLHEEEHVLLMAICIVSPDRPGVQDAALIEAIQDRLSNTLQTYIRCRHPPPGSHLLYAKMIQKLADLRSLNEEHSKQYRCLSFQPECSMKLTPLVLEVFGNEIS
Outline: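 VDR-bla cells were plated 4 h at 37C/5% CO2, then exposed to compounds in DMSO for 16 h. After LiveBLAzer B/G FRET substrate addition and 2 h at room temperature, beta-lactamase reporter fluorescence was read.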

[7] = qHTS assay to identify small molecule agonists of the vitamin D receptor (VDR) signaling pathway - cell viability counter screen (AID 743224); note: series mostly up to about 63 µM; % is set by controls: 0 for no effect and ±100 for the full control effect; nearly all actives have a fitted effect of over 50% in size
Outline: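 VDR-bla cells were preincubated 4 h at 37C/5% CO2, then exposed to compounds for 16 h. After the 2 h room-temperature bla FRET read, CellTiter-Glo was added to the same wells and luminescence read after 30 min.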

[8] = qHTS assay to identify small molecule antagonists of the vitamin D receptor (VDR) signaling pathway - cell viability counter screen (AID 743225); note: % is set by controls: 0 for no effect and ±100 for the full control effect; nearly all actives have a fitted effect of over 50% in size
Outline: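 Viability counter screen run in the same wells as the beta-lactamase reporter assay: HEK 293T VDR-UAS-bla cells, 16 h compound exposure at 37C with 3 nM (final) 1-alpha,25-dihydroxyvitamin D3. CellTiter-Glo luminescence, 30 min, room temperature.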

[9] = qHTS assay to identify small molecule agonists of the NFkB signaling pathway (AID 1159509; active = well fitted curve in the direction sought with a large enough effect in the signal ratio in the repeat runs, not every such curve was filed as active; the % refers to the signal ratio; note: series mostly up to about 61 µM; % is set by controls: 0 for no effect and ±100 for the full control effect)
Outline: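 NFkB-bla ME-180 cells carry a beta-lactamase reporter under an NF-kB response element. They were plated overnight, then exposed to compounds for 5 h at 37 C. Read-out is LiveBLAzer FRET after 1.5 hr at room temperature (405 nm excitation; 460/530 nm emission).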

[10] = qHTS assay to identify small molecule agonists of the endoplasmic reticulum stress response signaling pathway (AID 1159516; active = well fitted activation curve with a large enough effect in the signal ratio in the repeat runs, not every such curve was filed as active; the % refers to the signal ratio; note: % is set by controls: 0 for no effect and ±100 for the full control effect)
Outline: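 CellSensor ESRE-bla HeLa cells, carrying a beta-lactamase reporter driven by the ER stress response element, were plated overnight and exposed to compounds for 5 hr at 37 C. Reporter activity was read as FRET substrate fluorescence after 2 hr at room temperature.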

[11] = qHTS assay to identify small molecule agonists of the endoplasmic reticulum stress response signaling pathway - cell viability counter screen (AID 1159517; calls by dose curve; note: series mostly up to about 61 µM; % is set by controls: 0 for no effect and ±100 for the full control effect; nearly all actives have a fitted effect of over 50% in size)
Outline: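 CellTiter-Glo was added to wells already read for beta-lactamase FRET, and luminescence was recorded 30 min later. Cells: ESRE-bla HeLa, 1,500 per well, compound exposure 5 hr at 37 C.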

[12] = qHTS assay to identify small molecule antagonists of the retinoid-related orphan receptor gamma (ROR-gamma) signaling pathway - cell viability counter screen (AID 1159520)
Outline: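 Tet-on ROR gamma CHO cells (1,000/well) were plated 4 hr, given compounds in DMSO for 2 hr at 37 C, then induced with 1 uM final doxycycline for 16 hr. Viability was read as ATP by CellTiter-Glo luminescence after 30 min.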

[13] = qHTS assay to identify small molecule agonists of the AP-1 signaling pathway - cell viability counter screen (AID 1159525; calls by dose curve; note: nearly all actives have a fitted effect of over 55% in size)
Outline: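 ME-180 AP-1-bla, 2500 cells/well, Opti-MEM + 0.5% dialyzed FBS; overnight 37 °C; cpd 15-pt titration, 5 h 37 °C; CellTiter-Glo 30 min RT; luminescence read; normalised to TOAB and DMSO controls.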

[14] = qHTS assay to identify small molecule agonists of the AP-1 signaling pathway (AID 1159526; calls by dose curve; note: % is set by controls: 0 for no effect and ±100 for the full control effect)
[15] = target: Peroxisome proliferator-activated receptor delta (Homo sapiens) (UniProt Q03181); assay: qHTS assay to identify small molecule agonists of the peroxisome proliferator-activated receptor delta (PPARd) signaling pathway (AID 743212; calls by dose curve; note: % is set by controls: 0 for no effect and ±100 for the full control effect)
Peroxisome proliferator-activated receptor delta (Homo sapiens), sequence (Q03181 whole entry, looked up): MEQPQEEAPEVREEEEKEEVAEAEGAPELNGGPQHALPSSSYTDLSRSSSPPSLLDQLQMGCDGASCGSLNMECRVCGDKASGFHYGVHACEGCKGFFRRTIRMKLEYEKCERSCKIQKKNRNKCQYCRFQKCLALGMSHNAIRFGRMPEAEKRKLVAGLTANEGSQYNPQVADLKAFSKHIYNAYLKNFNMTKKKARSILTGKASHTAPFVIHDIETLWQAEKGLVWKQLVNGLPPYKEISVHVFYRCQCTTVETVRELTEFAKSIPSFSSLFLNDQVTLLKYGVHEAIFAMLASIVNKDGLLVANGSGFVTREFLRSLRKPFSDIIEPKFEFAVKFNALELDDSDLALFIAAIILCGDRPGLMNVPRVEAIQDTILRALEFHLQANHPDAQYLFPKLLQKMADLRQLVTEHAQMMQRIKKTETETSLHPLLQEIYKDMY
Outline: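 A PPARd-bla HEK293H line with beta-lactamase under an Upstream Activator Sequence is treated with compounds at 37 C. Substrate loading for 2 h at room temperature precedes the fluorescence measurement.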

[16] = qHTS assay to identify small molecule antagonists of the peroxisome proliferator-activated receptor delta (PPARd) signaling pathway - cell viability counter screen (AID 743213)
Outline: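 Luminescence from CellTiter-Glo, added after the bla read and incubated 30 min at room temperature, gives viability of HEK293H PPARd-bla cells exposed to compounds for 17 h at 37 C with 300 nM L165041.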

[17] = target: Peroxisome proliferator-activated receptor delta (Homo sapiens) (UniProt Q03181); assay: qHTS assay to identify small molecule antagonists of the peroxisome proliferator-activated receptor delta (PPARd) signaling pathway (AID 743215; active = well fitted inhibition curve with a large enough effect in the signal ratio in the repeat runs, not every such curve was filed as active; the % refers to the signal ratio)
Outline: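 PPARd UAS-bla HEK293H cells were pre-incubated 5 h at 37 C, then given test compounds in DMSO plus agonist L165041 (300 nM final). After 17 h at 37 C, beta-lactamase FRET substrate was added; fluorescence read after 2 h at room temperature.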

[18] = target: Vitamin D3 receptor (Homo sapiens) (UniProt P11473); assay: qHTS assay to identify small molecule antagonists of the vitamin D receptor (VDR) signaling pathway (AID 743223; active = well fitted inhibition curve with a large enough effect in the signal ratio in the repeat runs, not every such curve was filed as active; the % refers to the signal ratio; note: % is set by controls: 0 for no effect and ±100 for the full control effect)
Outline: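 Beta-lactamase reporter read-out: FRET substrate fluorescence after 2 h at room temperature, following 16 h exposure of VDR-bla cells to test compound plus 3 nM (final) 1alpha,25-dihydroxyvitamin D3 agonist at 37C.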

[19] = target: Nuclear receptor ROR-gamma (Homo sapiens) (UniProt P51449); assay: qHTS assay to identify small molecule antagonists of the retinoid-related orphan receptor gamma (ROR-gamma) signaling pathway (AID 1159521)
Outline: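 Luminescence readout (ONE-Glo, 30 min RT) after 16 h doxycycline induction; loss of signal scored as antagonism. CHO cells with TET-inducible RORγ and RORE-LUC reporter; compounds added 2 h before 1 uM final doxycycline.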

CC(=O)N(c1onc(C)c1C)S(=O)(=O)c1ccc(N)cc1
inactive: Potency [1] | Potency [2] | Potency [3] | Potency [4] | Potency [5] | outcome [6] | Potency [7] | Potency [8] | outcome [9] | outcome [10] | outcome [11] | Potency [12] | outcome [13] | outcome [14]

C[N+](C)(C)CCOC(N)=O
inactive: Potency [1] | Potency [15] | Potency [16] | Potency [17] | Potency [2] | Potency [3] | Potency [4] | Potency [5] | outcome [6] | outcome [18] | Potency [7] | Potency [8] | outcome [9] | outcome [10] | outcome [11] | Potency [12] | outcome [13]

O=c1[nH]c2ccc(S(=O)CCN3CCC(Cc4ccc(F)cc4)CC3)cc2o1 (stereo not drawn)
inactive: Potency [1] | Potency [16] | Potency [17] | Potency [5] | Potency [7] | Potency [8] | outcome [9] | outcome [10] | outcome [11] | Potency [12] | outcome [13] | outcome [14]

CNC(=O)N(c1ccccc1)c1ccccc1
inactive: Potency [1] | Potency [16] | Potency [3] | Potency [5] | Potency [7] | Potency [8] | outcome [9] | outcome [10] | outcome [11] | Potency [12] | outcome [13] | outcome [14]

[O]=[Bi]
inactive: activity change, negative = cytotoxicity [1] 2.23% [at 5.95 µM] | viability change, negative = cytotoxic [16] -12.9% [at 6.26 µM] | ratio activity, negative = inhibition [17] 3.78% [at 6.26 µM] | activity change, negative = inhibition [2] 6.5% [at 5.95 µM] | viability change, negative = cytotoxic [3] 7.08% [at 5.95 µM] | activation [4] 0.937% [at 5.95 µM] | activity change, negative = cytotoxicity [5] 2.95% [at 5.95 µM] | activity change, negative = inhibition [18] 5.58% [at 6.95 µM] | viability change, negative = cytotoxic [8] -2.19% [at 6.95 µM] | activation [9] -0.308% [at 6.95 µM] | activation [10] -0.917% [at 6.95 µM] | activity change, negative = cytotoxicity [11] 9.83% [at 6.95 µM] | activity, negative = cytotoxicity [12] 7.56% [at 8.39 µM] | viability change, negative = cytotoxic [13] 2.46% [at 6.97 µM]

Nc1nc(Cl)nc2c1ncn2[C@@H]1O[C@H](CO)[C@@H](O)[C@@H]1F
inactive: Potency [1] | Potency [15] | Potency [16] | Potency [3] | Potency [4] | Potency [5] | outcome [6] | Potency [7] | Potency [8] | outcome [9] | outcome [10] | outcome [11] | Potency [12] | outcome [13] | outcome [14]

O=C1OCCN1/N=C/c1ccc([N+](=O)[O-])o1
inactive: Potency [1] | Potency [15] | Potency [17] | Potency [3] | Potency [5] | outcome [6] | Potency [7] | Potency [8] | outcome [9] | outcome [10] | outcome [11] | Potency [12] | outcome [13] | outcome [14]

CC(=O)Nc1ccc(N)cc1
inactive: Potency [1] | Potency [15] | Potency [16] | Potency [17] | Potency [2] | Potency [3] | Potency [4] | Potency [5] | outcome [6] | Potency [7] | Potency [8] | outcome [9] | outcome [10] | outcome [11] | Potency [12] | outcome [13] | outcome [14]

CCCCCCOC(=O)CCCCCCCC(=O)OCCCCCC
inactive: Potency [1] | Potency [15] | Potency [16] | Potency [17] | Potency [5] | outcome [6] | outcome [18] | Potency [7] | outcome [9] | outcome [10] | outcome [11] | Potency [12] | outcome [14]

O=C(CS)OCCOC(=O)CS
inactive: Potency [1] | Potency [15] | Potency [16] | Potency [17] | Potency [2] | Potency [3] | Potency [4] | Potency [5] | outcome [6] | outcome [18] | Potency [7] | Potency [8] | outcome [9] | outcome [10] | outcome [11] | Potency [19] | outcome [13] | outcome [14]

O=C(O)c1snc(Cl)c1Cl
inactive: Potency [1] | Potency [15] | Potency [16] | Potency [17] | Potency [2] | Potency [3] | Potency [4] | Potency [5] | outcome [6] | outcome [18] | Potency [7] | Potency [8] | outcome [9] | outcome [10] | outcome [11] | Potency [12] | outcome [13] | outcome [14]

Brc1cc(-c2ccc(Br)c(Br)c2Br)cc(Br)c1Br
inactive: Potency [1] | Potency [15] | Potency [16] | Potency [17] | Potency [5] | outcome [6] | outcome [18] | Potency [7] | Potency [8] | outcome [9] | outcome [10] | outcome [11] | Potency [12] | outcome [13] | outcome [14]

CCCCCCCC/C=C\CCCCCCCC(=O)OC(CO)CO
inactive: Potency [16] | Potency [3] | Potency [5] | Potency [7] | outcome [9] | outcome [10] | outcome [11] | Potency [12] | outcome [14]

CCCCCCCC/C=C\CCCCCCCC(=O)OC
inactive: Potency [1] | Potency [15] | Potency [16] | Potency [17] | Potency [5] | outcome [6] | outcome [18] | Potency [7] | Potency [8] | outcome [9] | outcome [10] | outcome [11] | Potency [12] | outcome [13] | outcome [14]
